Results filed as inconclusive are left out. Calls of active or inactive are those of the source. The call rests on the fitted dose curve; in most records, active means well fitted cell-killing curve with a large enough effect in the repeat runs; inconclusive means weak or mixed curves, or effect the other way; inactive means flat fitted curve, though single readings scatter.
Assay: qHTS assay to identify small molecule antagonists of the androgen receptor (AR) signaling pathway using the MDA cell line - cell viability counter screen (AID 743041; further: nearly all actives have a fitted effect of over 45% in size)
Details: MDA-kb2 viability, CellTiter-Fluor, 16 h, cells co-treated with R1881 androgen agonist; series mostly up to 70.3 µM
Source text: National Center for Advancing Translational Sciences [NCATS]
NIH Chemical Genomics Center [NCGC]
U.S. Environmental Protection Agency [EPA]
National Institutes of Environmental Health Sciences [NIEHS]
National Toxicology Program [NTP]
U.S. Food and Drug Administration [FDA]
Androgen receptor (AR), a nuclear hormone receptor, plays a critical role in AR-dependent prostate cancer and other androgen related diseases. Endocrine disrupting chemicals (EDCs) and their interactions with steroid hormone receptors like AR may cause disruption of normal endocrine function as well as interfere with metabolic homeostasis, reproduction, developmental and behavioral functions. To identify the compounds that inhibit AR signaling, MDA-kb2 AR-luc cell line (from ATCC, deposited by Wilson et al.) was used to screen the Tox21 10K compound library. MDA-kb2 AR-luc cell line is human breast carcinoma cell line that was stably transfected with a luciferase reporter gene under control of the MMTV promoter containing response elements for both androgen receptor (AR) and glucocorticoid receptor (GR). The cytotoxicity of the Tox21 compound library against the MDA-kb2 AR-luc cell line was tested in parallel by measuring the cell viability using CellTiter-Fluor assay (Promega, Madison, WI) in the same wells.
Tox21 Assay Protocol Summary:
MDA-kb2 AR-luc cells were dispensed at 3,000 cells/4 uL/well of culture medium into white wall/solid-bottom 1536-well plates using a Multidrop Combi (ThermoFisher Scientific, Waltham, MA) dispenser. After the assay plates were incubated at a 37C and 0% CO2 for 5 hr, 23 nL of compounds dissolved in DMSO, positive controls or DMSO only was transferred to the assay plate by a Pintool station (Kalypsys, San Diego, CA), followed by addition of 1 uL of agonist (R1881) in culture medium using a Bioraptr Flying Reagent Dispenser (FRD) workstation (Beckman Coulter, Indianapolis, IN, USA). The plates were incubated at a 37C and 0% CO2 for 16 h. After 15.5 h incubation, 1uL of CellTiter-Fluor reagent (Promega) was added using a Bioraptr FRD to each plate for measuring cytotoxicity. The fluorescence intensity was quantified on a ViewLux plate reader (PerkinElmer, Shelton, CT) following 30 min incubation at 37C and 0% CO2.

| Structure (SMILES) | outcome |
| --- | --- |
| CC(Br)C(=O)O (stereo not given) | inactive |
| O=[N+]([O-])c1ccccc1 | inactive |
| COc1ccc2c3c1O[C@H]1[C@@H](O)C=C[C@H]4[C@@H](C2)N(C)CC[C@@]341 | inactive |
| CN(C)[C@@H]1C(=O)C(C(N)=O)=C(O)[C@@]2(O)C(=O)C3=C(O)c4c(O)cccc4[C@@](C)(O)[C@H]3C[C@@H]12 | inactive |
| CCOP(OCC)OCC | inactive |
| CCCCOC(=O)c1ccccc1C(=O)OCCCC | inactive |
| O=[N+]([O-])c1ccc([As](=O)(O)O)cc1 | inactive |
| CCCCCCCCCl | inactive |
| O=Cc1cccc(Oc2ccccc2)c1 | inactive |
| c1ccc(OP(Oc2ccccc2)Oc2ccccc2)cc1 | inactive |
| Nc1ccc(Br)cc1 | inactive |
| C1CN2CCN1CC2 | inactive |
| Cc1ccc(N)cc1N | inactive |
| CN1C(=O)CN=C(c2ccccc2)c2cc(Cl)ccc21 | inactive |
| COP(N)(=O)SC (stereo not given) | inactive |
| CC(=O)C=C(C)C | inactive |
| CC(C)C1(C)N=C(c2nc3ccccc3cc2C(=O)O)NC1=O (stereo not given) | inactive |
| O=C(O)c1ccccn1 | inactive |
| CCOC(=O)c1ccccc1C(=O)OCC | inactive |
| NCC(O)c1ccc(O)cc1 (stereo not given) | inactive |

| Structure (SMILES) | outcome |
| --- | --- |
| [N-]=[N+]=[N-] | inactive |
| COC(=O)NC(=S)Nc1ccccc1NC(=S)NC(=O)OC | inactive |
| CCCC1COC(Cn2cncn2)(c2ccc(Cl)cc2Cl)O1 (stereo not given) | inactive |
| C1CC2OC2CC1C1CO1 (stereo not given) | inactive |
| CCC(C)(CC)c1cc(NC(=O)c2c(OC)cccc2OC)on1 | inactive |
| CC(C)(C)OOC(=O)c1ccccc1 | inactive |
| Cc1[nH]c(=O)n(C(C)(C)C)c(=O)c1Cl | inactive |
| CC(C)(C)C(O)(CCc1ccc(Cl)cc1)Cn1cncn1 (stereo not given) | inactive |
| CCN(CC)CCO | inactive |
| Clc1ccccc1Cl | inactive |
| CC(C)OC(=O)Nc1cccc(Cl)c1 | inactive |
| CN(C)N=O | inactive |
| c1ccc2c(c1)oc1ccccc12 | inactive |
| O=c1n(Cl)c(=O)n(Cl)c(=O)n1Cl | inactive |
| CC(Oc1ccc(Cl)cc1Cl)C(=O)O (stereo not given) | inactive |
| CC(NC(C)(C)C)C(=O)c1cccc(Cl)c1 (stereo not given) | inactive |
| CN(N=O)c1ccccc1 | inactive |
| OCCN(CCO)CCO | inactive |
| CC(C)NC(=O)N1CC(=O)N(c2cc(Cl)cc(Cl)c2)C1=O | inactive |
| Cc1ccccc1O | inactive |

From PubChem BioAssay (Tox21)
